Laboratory results published in the supplement of paper PMC6555819.

Assays:
Test in all cases: PBM binding z-score (relative to random genomic background probes); higher = stronger binding; sequences stand for … in GC…GCGATTGACAGCGTAGAATGAAGG
[1] = tested on: FXR:RXRa (NR concentration 270 nM, RXRa partner concentration 90 nM)
Method in brief: (§1)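 Ligand-free nuclear receptor dimers were applied to custom Agilent 4×180K protein-binding microarrays whose double-stranded probes carried direct-repeat seeds, single-nucleotide variants, half-site ablations and random human genomic background sequences in 34-nt variable regions. Incubation lasted 1 h. Binding z-scores were computed against the random background probes from regression-normalized fluorescence.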

[2] = tested on: LXRa:RXRa (NR concentration 270 nM, RXRa partner concentration 90 nM)
Method in brief: as §1

[3] = tested on: LXRa homodimer (NR concentration 270 nM)
Method in brief: as §1

[4] = tested on: LXRb:RXRa (NR concentration 270 nM, RXRa partner concentration 90 nM)
Method in brief: as §1

[5] = tested on: LXRb homodimer (NR concentration 270 nM)
Method in brief: as §1

[6] = tested on: PPARa:RXRa (NR concentration 270 nM, RXRa partner concentration 90 nM)
Method in brief: as §1

[7] = tested on: PPARg:RXRa (NR concentration 180 nM, RXRa partner concentration 90 nM)
Method in brief: as §1

[8] = tested on: PPARg:RXRa 270nM:90nM, anti-RXR (NR concentration 270 nM, RXRa partner concentration 90 nM)
Method in brief: as §1

[9] = tested on: PPARg:RXRa 30nM:10nM, anti-RXR (NR concentration 30 nM, RXRa partner concentration 10 nM)
Method in brief: as §1

[10] = tested on: PPARg:RXRa 90nM:30nM, anti-RXR (NR concentration 90 nM, RXRa partner concentration 30 nM)
Method in brief: as §1

Sequence	PBM binding z-score [1]	PBM binding z-score [2]	PBM binding z-score [3]	PBM binding z-score [4]	PBM binding z-score [5]	PBM binding z-score [6]	PBM binding z-score [7]	PBM binding z-score [8]	PBM binding z-score [9]	PBM binding z-score [10]
GGAACGAGGGCAAATTGATAGCAGAGTTTGATGG	0.902	0.348	-0.101	0.452	-0.144	1.73	1.16	0.944	0.134	0.629
ATCTCCAGGTAAAGATAGTTCAGTGAATGCAAAT	0.234	4.39	0.615	0.852	0.602	0.316	0.194	0.28	0.232	-0.042
TCTGCTAGGTCAACGATGGTCACCTAATCTGCTA	3.57	2.97	0.264	2.05	-0.183	3.49	2.96	3.36	1.98	2.76
CCTGCTAGGTCAATGGTCAGGTAAAGCAGCTCGC	3.13	2.29	-0.153	1.46	-0.313	3.36	4.48	5.09	2.62	4.62
TAGCCGAGGTCATTGGGCCAGTATAGTACGCATC	7.32	5.83	2.5	5.28	1.76	6.2	6.77	6.15	3.26	5.02
AGAATGAGGTTAAGATCAGGAAAACAGAATACAT	2.16	1.98	-0.0642	1.77	-0.122	3.76	2.48	2.46	1.03	1.72
CCTACTGGGCCAGAGGTCATTGATTCCAATGCTC	3.89	4.31	4.08	4.28	0.315	5.3	9.61	8.53	9.24	9.4
CCTTCCGGGTCAAGGTTATAGCACGGGTGGTACG	5.06	3.34	0.142	2.85	0.13	4.95	5.1	5.24	2.15	4.32
CCGACTGGGGCATAAGGTTACCAGAAGCCAGCCC	0.432	1.72	-0.288	0.864	-1.26	2	2.27	3.48	1.75	2.93
TCTTGTAGATCAGCAGGTGAAGAAAGCTGGCCAA	0.169	-0.0408	-0.605	-0.0895	-0.698	0.51	-0.409	1.19	2.2	1.8
GCAGACCGGTGAAACGCAGGTAACTCAGGGTGGC	-0.668	-0.615	-0.629	-0.971	-1.86	-1.17	-0.0428	-1.18	-1.16	-1.16
GCTTACGGGTCAAAGGTTATCGCATGAATAGAAT	7.98	5.85	0.561	5.81	0.413	6.94	11.7	9.26	8.55	10.3
CCTACTGGGACATTCAGAGGTCATTGATCATATG	3.08	4.71	7.13	4.05	1.06	3.74	2.3	3.13	0.845	2.31
CTTACTGGGCCAAAAAGGTCATTGATGCCGATAA	4.42	4.75	3.31	4.26	0.76	5.17	5.05	5.24	2.89	4.69
CCTCGGAGGACAACAGGACGTCAGAGCTGCCAGA	0.0455	-0.556	-0.533	-0.881	-0.769	-0.616	0.187	-1.2	-0.952	-1.19
ATCTCTAGGTAAAAGTTCAGGGAATCCCGAGGAT	1.28	1.71	1.26	1.12	1.04	4.42	8.19	7.53	7.81	8.27
CATACAGGGTCAGCTTGGCCAGAGTAGGGACGGC	4.12	2.73	-0.212	1.86	0.138	4.1	2.78	2.88	0.385	1.57
AGTCAAAGTTCACTAGGTAACGTCAGATTCAGCT	4.66	4.88	2.92	2.84	0.994	4.68	6.81	6.74	4.13	5.98
GCATATAGGTAATACAAGGTGAAAGCCCGATTGT	1.68	1.95	0.224	0.494	-0.242	1.56	1.34	1.08	0.375	0.952

Sequence	PBM binding z-score [1]	PBM binding z-score [2]	PBM binding z-score [3]	PBM binding z-score [4]	PBM binding z-score [5]	PBM binding z-score [6]	PBM binding z-score [7]	PBM binding z-score [8]	PBM binding z-score [9]	PBM binding z-score [10]
GATACAGGGTCAAGGCCTGAGTACGCGTATTGAT	6.17	3.94	-0.32	3.35	-0.67	5.35	5.34	5.5	2.3	4.29
ACAGACAGGTGAGTGAAGGTAACTGAGCTGGACG	0.439	-0.0639	-0.513	-0.288	-0.405	0.393	0.534	0.106	-0.146	-0.11
TCTTGTAGATCAGCAGGATAAGAAAGCTGGCCAA	-0.292	-0.433	-0.526	-0.411	-0.635	0.0173	-0.182	1.01	2.37	1.45
CCTTACGGGTCACAGACAGGTTATAGCATTTGGA	5.55	4.19	0.611	3.84	0.0624	5.36	5.74	5.16	2.14	3.99
TCATATAGGTTAACAGGTGAAAGTCCGTAAGTTA	1.57	1.72	0.586	1.72	0.145	3.68	5.44	5.12	4.64	4.91
GCTTACGGGTCAAAGGTTATAGCATGAATAGAAT	7.45	5.9	0.64	6.1	0.563	6.96	11.1	9.42	9.01	9.91
GGAACGAGGGCATTCGAGCTGATAGCATGGCGAT	0.586	0.0957	-0.939	-0.339	-0.953	1.17	0.733	0.363	-0.239	-0.177
ATCTCTTGGTAACAAGTTCAGTGAAAGAGAGGAC	0.45	0.448	0.452	0.565	0.787	0.547	-0.00548	0.156	0.0559	0.28
CCTAGCAGGCCAATCTGGGTCACTGAAGGCTTGA	1.19	1.16	-0.588	0.364	-1.38	3.01	1.75	2.55	0.263	1.81
CGAACTAGGTCATTGCCAGGACAGTGAATAGTAA	3.98	2.75	0.491	1.6	-0.019	4.39	6.96	6.06	3.25	5.51
GCTTGTAGATCAAGCTTAAGAAAGACTAAGCTAA	-0.441	-0.75	-0.914	-0.777	-1.32	-0.455	-0.439	-0.251	-0.693	-0.381
ACTTACGGGTCAAAGAGGTTATAGCACGCGTATA	6.96	5.48	1.34	4.61	0.72	5.71	5.28	5.31	2.31	4.28
CCGAATGGGGCATAAGGTTACCATAAGCCAGCCC	0.489	2.03	-0.224	0.966	-0.843	2.15	2.29	3.95	1.7	3.62
TCGAGTAGGTTACTCGGGGCATTCAGCCAACATA	0.333	0.921	-0.382	0.814	-0.722	1.13	0.392	1.33	1.41	0.94
GATACAGGGTCAGCTAGAGACCAGAGTATGGAAA	4.21	2.28	-0.37	2.36	-0.416	4.54	3.4	3.33	0.781	2.29
CTCGAAAGGTCGTGCTCAGGTGAGGATACCAAAC	5.21	3.76	0.268	3.22	-0.12	4.86	2.79	4.04	0.853	2.43
ATCTCTAGGTAAAGTTTAGTGAAAGATCGATAGA	0.0185	0.132	-0.104	0.124	0.703	0.485	0.873	1.36	0.722	1.25
TTACCAAGGTGAGCTGAGGTCGTTGATCCAACTC	2.68	1.31	-0.429	0.771	-0.932	1.75	0.0695	0.731	-0.00962	0.482
ATTTGTAGGTTAAGGGTCATTCAGGTTGGTTCGC	5.48	5.5	4.38	4.97	2.76	6.21	11.5	9.95	11.8	12.1
